PubChem BioAssay (EPA / NIEHS)
Several values for one entry are separate records, joined by “and”; a condition that tells them apart may be missing. Equal values may be shown once. Records with an inconclusive call do not appear. Some compounds were tested as several samples or in several runs, with calls that do not always agree. Activity calls are given as the source filed them. How the source made its calls: active means hit-call score of the fitted dose curve at least 0.9, where 1 is the maximum; inconclusive means response in the unintended direction; inactive means score below 0.9.

Columns and labels:
[1] = target: human Sirtuin 3 (SIRT3), SIRT3 (gene 23410) (UniProt Q9NTG7); assay: NVS_ENZ_hSIRT3: NovaScreen (NVS) Enzymatic Assay for human Sirtuin 3 (SIRT3) (AID 2283222)
How it was run: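 Cell-free enzyme assay with recombinant protein and fluorescent substrate, product separated by electrophoretic mobility shift; read 1 hour after dosing. Screened in duplicate at 25 uM, then singleton concentration-response up to 50 uM; loss of signal versus DMSO.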

[2] = target: human Protein Tyrosine Phosphatase Receptor Type F (PTPRF), PTPRF (gene 5792) (UniProt P10586); assay: NVS_ENZ_hPTPRF: NovaScreen (NVS) Enzymatic Assay for human Protein Tyrosine Phosphatase Receptor Type F (PTPRF) (AID 2283213)
How it was run: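 Cell-free fluorescence enzyme assay with recombinant protein and substrate; product separated by electrophoretic mobility shift. Read 1 h after dosing, single 25 uM duplicate screen, then concentration-response up to 50 uM; loss of signal vs DMSO.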

[3] = target: rat Adenylate Cyclase, Forskolin Stimulated, Adcy5 (gene 64532) (UniProt Q04400); assay: NVS_ENZ_rACFSKBinding: NovaScreen (NVS) Enzymatic Assay for rat Adenylate Cyclase, Forskolin Stimulated (AID 2283232)
How it was run: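 Chemicals were first tested at 25 uM in duplicate, then hits run as concentration series with top concentration 50 uM. Enzyme source was rat forebrain membranes; radiometric filter read-out after 1 h, referenced to DMSO.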

[4] = target: rat Acetylcholinesterase (AChE), Ache (gene 83817) (UniProt P37136); assay: NVS_ENZ_rAChE: NovaScreen (NVS) Enzymatic Assay for rat Acetylcholinesterase (AChE) (AID 2283233)
How it was run: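 Compounds first screened at 25 uM in duplicate, then those passing threshold tested in concentration series up to 50 uM, against AChE from rat brain membranes. Enzyme activity read by absorbance at 0.33 h; inhibition scored versus DMSO.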

[5] = target: human Raf-1 Proto-Oncogene, serine/threonine Kinase (RAF1), RAF1 (gene 5894) (UniProt P04049); assay: NVS_ENZ_hRAF1: NovaScreen (NVS) Enzymatic Assay for human Raf-1 Proto-Oncogene, serine/threonine Kinase (RAF1) (AID 2283216)
How it was run: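 Single-point screening at 25 uM (duplicate), followed by singleton concentration-response to 50 uM maximum for chemicals exceeding threshold. Enzyme activity from fluorescent substrate-product mobility-shift separation after 1 h, relative to DMSO.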

[6] = target: human Protein Tyrosine Phosphatase Receptor Type M (PTPRM), PTPRM (gene 5797) (UniProt P28827); assay: NVS_ENZ_hPTPRM: NovaScreen (NVS) Enzymatic Assay for human Protein Tyrosine Phosphatase Receptor Type M (PTPRM) (AID 2283215)
How it was run: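 Read-out is fluorescence after electrophoretic separation of substrate and product, taken 1.33 h post-dosing with recombinant enzyme. Compounds screened at 25 uM in duplicate, then concentration series for actives; activity as signal loss relative to DMSO.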

[7] = target: human Protein Tyrosine Phosphatase Non-receptor Type 6 (PTPN6), PTPN6 (gene 5777) (UniProt P29350); assay: NVS_ENZ_hPTPN6: NovaScreen (NVS) Enzymatic Assay for human Protein Tyrosine Phosphatase Non-receptor Type 6 (PTPN6) (AID 2283210)
How it was run: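 Recombinant human PTPN6 from SF9 cells, enzyme activity followed by fluorescence after mobility-shift separation of substrate and product at 1.33 h. Chemicals first tested at a single 25 uM in duplicate, then confirmed across concentration series; loss of signal relative to DMSO.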

[8] = target: human Protein Tyrosine Phosphatase Receptor Type B (PTPRB), PTPRB (gene 5787) (UniProt P23467); assay: NVS_ENZ_hPTPRB: NovaScreen (NVS) Enzymatic Assay for human Protein Tyrosine Phosphatase Receptor Type B (PTPRB) (AID 2283211)
How it was run: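 Recombinant human PTPRB with a fluorescent substrate, product separated by electrophoretic mobility shift; read 1 h after dosing. Primary screen in duplicate at 25 uM; actives then retested in concentration series; loss of signal versus DMSO.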

[9] = target: human Protein Tyrosine Phosphatase Receptor Type C (PTPRC), PTPRC (gene 5788) (UniProt P08575); assay: NVS_ENZ_hPTPRC: NovaScreen (NVS) Enzymatic Assay for human Protein Tyrosine Phosphatase Receptor Type C (PTPRC) (AID 2283212)
How it was run: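 Absorbance-based phosphatase activity of human PTPRC protein extracted from yeast was measured 1 h post-dosing. Compounds first tested at 25 uM in duplicate, then those passing threshold in singleton concentration series to 50 uM.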

[10] = target: human Rho Associated Coiled-coil Containing Protein Kinase 1 (ROCK1), ROCK1 (gene 6093) (UniProt Q13464); assay: NVS_ENZ_hROCK1: NovaScreen (NVS) Enzymatic Assay for human Rho Associated Coiled-coil Containing Protein Kinase 1 (ROCK1) (AID 2283214)
How it was run: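 Compounds first run in duplicate at 25 uM against recombinant human ROCK1, then followed in concentration series. Kinase activity was read 1 h post-dosing by fluorescence with mobility-shift separation, as signal loss relative to DMSO.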

[11] = target: human Tropomyosin Receptor Kinase A (TRKA), NTRK1 (gene 4914) (UniProt P04629); assay: NVS_ENZ_hTrkA: NovaScreen (NVS) Enzymatic Assay for human Tropomyosin Receptor Kinase A (TRKA) (AID 2283224)
How it was run: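 Compounds were screened at 25 uM in duplicate, then concentration series to a 50 uM top for those meeting threshold (e.g. 30% inhibition). Enzyme was recombinant human TrkA, incubated 1 h. Product formation was quantified by fluorescence after mobility-shift separation.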

[12] = target: human Tyrosine Protein Kinase Receptor Tie-2 (Tie2), TEK (gene 7010) (UniProt Q02763); assay: NVS_ENZ_hTie2: NovaScreen (NVS) Enzymatic Assay for human Tyrosine Protein Kinase Receptor Tie-2 (Tie2) (AID 2283225)
How it was run: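 Substrate and product were separated by mobility shift and detected by fluorescence after a 1-hour reaction with recombinant Tie2. Chemicals passing a 25 uM single-point screen were titrated to a maximum of 50 uM. Results were normalized to DMSO baseline.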

[13] = target: human Vascular Endothelial Growth Factor Receptor 1 (VEGFR1), FLT1 (gene 2321) (UniProt P17948); assay: NVS_ENZ_hVEGFR1: NovaScreen (NVS) Enzymatic Assay for human Vascular Endothelial Growth Factor Receptor 1 (VEGFR1) (AID 2283226)
How it was run: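 Kinase activity of recombinant human VEGFR1 was read by fluorescence after electrophoretic separation of product from substrate, 1 h post-dosing; initial duplicate single-point testing at 25 uM, followed by concentration-series follow-up, with DMSO as baseline.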

[14] = target: human Vascular Endothelial Growth Factor Receptor 3 (VEGFR3), FLT4 (gene 2324) (UniProt P35916); assay: NVS_ENZ_hVEGFR3: NovaScreen (NVS) Enzymatic Assay for human Vascular Endothelial Growth Factor Receptor 3 (VEGFR3) (AID 2283229)
How it was run: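 Chemicals first run in duplicate at 25 uM, with actives re-tested in concentration series to a top of 50 uM. Recombinant VEGFR3 activity measured after 1 h via fluorescence with mobility-shift product separation; inhibition fitted relative to DMSO.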

[15] = target: human Vascular Endothelial Growth Factor Receptor 2 (VEGFR2), KDR (gene 3791) (UniProt P35968); assay: NVS_ENZ_hVEGFR2: NovaScreen (NVS) Enzymatic Assay for human Vascular Endothelial Growth Factor Receptor 2 (VEGFR2) (AID 2283230)
How it was run: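 Cell-free recombinant VEGFR2 kinase, fluorescent substrate with electrophoretic mobility-shift separation; read 1 h after dosing. Screened at 25 uM in duplicate, hits to concentration-response up to 50 uM; loss-of-signal versus DMSO.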

[16] = target: sheep Cyclooxygenase-2 (Cox2), PTGS2 (gene 443460) (UniProt P79208); assay: NVS_ENZ_oCOX2: NovaScreen (NVS) Enzymatic Assay for sheep Cyclooxygenase-2 (Cox2) (AID 2283231)
How it was run: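 Colorimetric absorbance read-out of COX activity, taken 0.66 hour post-dosing, using native protein from sheep placenta. Single-concentration duplicate screen (25 uM), then singleton concentration-response up to 50 uM for actives.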

[17] = target: human Sirtuin 2 (SIRT2), SIRT2 (gene 22933) (UniProt Q8IXJ6); assay: NVS_ENZ_hSIRT2: NovaScreen (NVS) Enzymatic Assay for human Sirtuin 2 (SIRT2) (AID 2283217)
How it was run: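 Single-point duplicate screen at 25 uM, then concentration-response (max 50 uM) for chemicals passing threshold. Enzyme activity of recombinant human SIRT2 measured after 1 hr by fluorescence with mobility-shift separation of product; DMSO baseline.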

[18] = target: human Sirtuin 1 (SIRT1), SIRT1 (gene 23411) (UniProt Q96EB6); assay: NVS_ENZ_hSIRT1: NovaScreen (NVS) Enzymatic Assay for human Sirtuin 1 (SIRT1) (AID 2283219)
How it was run: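 Cell-free recombinant SIRT1 with a fluorescent substrate; substrate and product separated by electrophoretic mobility shift and read by fluorescence intensity, 1 h after dosing. Primary screen at 25 uM in duplicate; hits re-run in concentration-response up to 50 uM, relative to DMSO.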

[19] = target: human SRC Proto-Oncogene, Non-receptor Tyrosine Kinase (SRC), SRC (gene 6714) (UniProt P12931); assay: NVS_ENZ_hSRC: NovaScreen (NVS) Enzymatic Assay for human SRC Proto-Oncogene, Non-receptor Tyrosine Kinase (SRC) (AID 2283223)
How it was run: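 Compounds passing 30% inhibition at 25 uM (duplicate) were titrated to a top concentration of 50 uM. Enzyme activity read by fluorescence with mobility-shift substrate/product separation after 1 h; DMSO baseline.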

Chain of rat Acetylcholinesterase (AChE), Ache (gene 83817) (P37136 whole entry, looked up): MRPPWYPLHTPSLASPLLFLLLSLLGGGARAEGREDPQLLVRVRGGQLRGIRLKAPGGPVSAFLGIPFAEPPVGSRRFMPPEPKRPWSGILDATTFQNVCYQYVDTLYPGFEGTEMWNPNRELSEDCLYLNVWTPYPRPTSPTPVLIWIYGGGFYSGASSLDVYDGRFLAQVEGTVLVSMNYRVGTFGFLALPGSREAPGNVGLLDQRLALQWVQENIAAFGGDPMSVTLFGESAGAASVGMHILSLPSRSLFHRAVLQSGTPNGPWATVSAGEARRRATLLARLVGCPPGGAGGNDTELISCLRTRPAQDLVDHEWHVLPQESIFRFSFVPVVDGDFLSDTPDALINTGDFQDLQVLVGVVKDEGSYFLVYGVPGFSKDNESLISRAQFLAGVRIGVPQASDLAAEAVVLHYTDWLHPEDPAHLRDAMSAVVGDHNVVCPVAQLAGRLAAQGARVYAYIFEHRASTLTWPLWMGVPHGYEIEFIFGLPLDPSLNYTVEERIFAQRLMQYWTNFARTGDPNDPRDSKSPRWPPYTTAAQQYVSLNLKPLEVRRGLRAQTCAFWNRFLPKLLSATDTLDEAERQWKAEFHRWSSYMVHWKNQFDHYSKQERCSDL
Chain of human Protein Tyrosine Phosphatase Receptor Type B (PTPRB), PTPRB (gene 5787) (P23467 whole entry, looked up): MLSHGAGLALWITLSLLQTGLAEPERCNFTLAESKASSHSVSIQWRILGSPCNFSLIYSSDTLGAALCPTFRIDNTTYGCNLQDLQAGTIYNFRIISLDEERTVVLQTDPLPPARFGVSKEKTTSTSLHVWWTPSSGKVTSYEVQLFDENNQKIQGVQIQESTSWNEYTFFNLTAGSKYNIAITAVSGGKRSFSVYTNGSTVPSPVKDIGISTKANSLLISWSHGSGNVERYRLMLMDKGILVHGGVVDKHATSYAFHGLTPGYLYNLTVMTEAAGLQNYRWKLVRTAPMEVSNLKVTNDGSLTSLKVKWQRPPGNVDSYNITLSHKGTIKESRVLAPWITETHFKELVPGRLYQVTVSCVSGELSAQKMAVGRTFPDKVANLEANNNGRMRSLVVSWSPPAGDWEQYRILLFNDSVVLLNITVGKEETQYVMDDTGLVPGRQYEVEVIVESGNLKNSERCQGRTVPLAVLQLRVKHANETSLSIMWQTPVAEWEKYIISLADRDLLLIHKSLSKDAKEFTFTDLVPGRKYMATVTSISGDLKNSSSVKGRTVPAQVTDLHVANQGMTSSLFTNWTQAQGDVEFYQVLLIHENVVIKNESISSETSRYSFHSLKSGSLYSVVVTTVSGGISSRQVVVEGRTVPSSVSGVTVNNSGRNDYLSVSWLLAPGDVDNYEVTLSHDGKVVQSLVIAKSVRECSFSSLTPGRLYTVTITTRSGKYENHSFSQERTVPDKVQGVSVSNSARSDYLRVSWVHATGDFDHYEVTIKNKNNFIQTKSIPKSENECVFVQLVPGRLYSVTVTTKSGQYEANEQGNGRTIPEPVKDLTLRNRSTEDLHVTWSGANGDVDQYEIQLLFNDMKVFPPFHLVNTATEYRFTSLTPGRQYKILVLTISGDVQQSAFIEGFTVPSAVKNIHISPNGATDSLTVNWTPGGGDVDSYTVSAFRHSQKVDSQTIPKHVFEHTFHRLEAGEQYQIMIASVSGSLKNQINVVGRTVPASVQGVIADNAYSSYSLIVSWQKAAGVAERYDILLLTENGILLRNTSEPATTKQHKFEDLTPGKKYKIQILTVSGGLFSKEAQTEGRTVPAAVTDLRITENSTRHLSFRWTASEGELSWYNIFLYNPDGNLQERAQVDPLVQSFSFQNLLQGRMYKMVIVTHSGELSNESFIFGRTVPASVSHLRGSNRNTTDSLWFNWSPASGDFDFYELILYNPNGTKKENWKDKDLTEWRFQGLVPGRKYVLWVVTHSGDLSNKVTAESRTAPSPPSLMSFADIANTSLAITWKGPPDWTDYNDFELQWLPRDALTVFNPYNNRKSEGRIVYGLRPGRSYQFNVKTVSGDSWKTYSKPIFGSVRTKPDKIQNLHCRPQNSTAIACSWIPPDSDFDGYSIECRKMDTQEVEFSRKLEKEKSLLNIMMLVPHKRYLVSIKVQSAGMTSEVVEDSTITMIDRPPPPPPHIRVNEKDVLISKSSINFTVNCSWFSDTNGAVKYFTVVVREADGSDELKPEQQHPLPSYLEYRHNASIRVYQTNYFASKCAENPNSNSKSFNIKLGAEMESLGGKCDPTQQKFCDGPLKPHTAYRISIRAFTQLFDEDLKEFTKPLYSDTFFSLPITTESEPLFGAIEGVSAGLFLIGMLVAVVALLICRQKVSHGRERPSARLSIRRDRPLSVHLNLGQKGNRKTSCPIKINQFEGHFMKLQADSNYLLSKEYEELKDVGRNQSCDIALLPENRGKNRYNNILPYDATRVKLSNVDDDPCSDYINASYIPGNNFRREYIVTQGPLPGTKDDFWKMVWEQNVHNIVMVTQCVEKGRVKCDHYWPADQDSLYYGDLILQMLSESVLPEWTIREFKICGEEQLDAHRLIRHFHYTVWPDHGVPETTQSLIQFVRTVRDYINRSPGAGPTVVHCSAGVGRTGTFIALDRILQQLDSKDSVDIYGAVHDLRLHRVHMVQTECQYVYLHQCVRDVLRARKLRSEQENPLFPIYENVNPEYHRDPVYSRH
Chain of human Vascular Endothelial Growth Factor Receptor 2 (VEGFR2), KDR (gene 3791) (P35968 whole entry, looked up): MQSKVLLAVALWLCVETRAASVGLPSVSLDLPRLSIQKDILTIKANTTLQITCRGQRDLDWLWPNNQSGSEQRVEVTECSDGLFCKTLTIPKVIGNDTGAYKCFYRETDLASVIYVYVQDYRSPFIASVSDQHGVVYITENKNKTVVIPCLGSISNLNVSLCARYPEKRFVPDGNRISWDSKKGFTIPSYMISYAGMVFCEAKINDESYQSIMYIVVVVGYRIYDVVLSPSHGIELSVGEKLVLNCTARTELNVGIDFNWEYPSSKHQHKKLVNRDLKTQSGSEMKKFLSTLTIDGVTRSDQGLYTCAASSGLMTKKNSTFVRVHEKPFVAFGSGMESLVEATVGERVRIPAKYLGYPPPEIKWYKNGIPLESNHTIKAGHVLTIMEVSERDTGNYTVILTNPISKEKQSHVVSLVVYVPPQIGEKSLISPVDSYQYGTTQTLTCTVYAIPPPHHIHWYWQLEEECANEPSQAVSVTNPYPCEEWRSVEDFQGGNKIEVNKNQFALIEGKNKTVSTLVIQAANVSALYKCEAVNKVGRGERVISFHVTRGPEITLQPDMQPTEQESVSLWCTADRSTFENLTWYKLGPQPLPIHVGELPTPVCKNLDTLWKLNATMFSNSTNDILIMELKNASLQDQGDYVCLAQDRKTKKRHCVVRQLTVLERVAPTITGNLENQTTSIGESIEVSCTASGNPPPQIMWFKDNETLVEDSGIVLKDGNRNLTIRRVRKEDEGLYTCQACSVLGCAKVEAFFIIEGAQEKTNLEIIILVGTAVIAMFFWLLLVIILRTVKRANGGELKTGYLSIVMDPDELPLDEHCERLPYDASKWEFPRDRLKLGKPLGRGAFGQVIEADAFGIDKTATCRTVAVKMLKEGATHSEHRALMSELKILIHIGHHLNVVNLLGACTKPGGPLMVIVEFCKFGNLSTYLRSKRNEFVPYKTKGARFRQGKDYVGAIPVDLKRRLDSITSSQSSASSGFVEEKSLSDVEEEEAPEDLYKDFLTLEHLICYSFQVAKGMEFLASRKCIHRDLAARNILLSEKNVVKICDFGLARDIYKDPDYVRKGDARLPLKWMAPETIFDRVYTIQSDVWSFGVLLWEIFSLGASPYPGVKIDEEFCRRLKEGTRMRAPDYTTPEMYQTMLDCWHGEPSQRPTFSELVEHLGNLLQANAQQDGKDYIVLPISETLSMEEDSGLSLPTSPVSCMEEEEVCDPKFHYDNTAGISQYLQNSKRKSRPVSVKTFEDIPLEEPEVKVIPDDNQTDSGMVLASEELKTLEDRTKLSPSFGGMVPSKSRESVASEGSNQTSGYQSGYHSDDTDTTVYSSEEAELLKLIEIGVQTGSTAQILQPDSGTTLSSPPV
Chain of human Tyrosine Protein Kinase Receptor Tie-2 (Tie2), TEK (gene 7010) (Q02763 whole entry, looked up): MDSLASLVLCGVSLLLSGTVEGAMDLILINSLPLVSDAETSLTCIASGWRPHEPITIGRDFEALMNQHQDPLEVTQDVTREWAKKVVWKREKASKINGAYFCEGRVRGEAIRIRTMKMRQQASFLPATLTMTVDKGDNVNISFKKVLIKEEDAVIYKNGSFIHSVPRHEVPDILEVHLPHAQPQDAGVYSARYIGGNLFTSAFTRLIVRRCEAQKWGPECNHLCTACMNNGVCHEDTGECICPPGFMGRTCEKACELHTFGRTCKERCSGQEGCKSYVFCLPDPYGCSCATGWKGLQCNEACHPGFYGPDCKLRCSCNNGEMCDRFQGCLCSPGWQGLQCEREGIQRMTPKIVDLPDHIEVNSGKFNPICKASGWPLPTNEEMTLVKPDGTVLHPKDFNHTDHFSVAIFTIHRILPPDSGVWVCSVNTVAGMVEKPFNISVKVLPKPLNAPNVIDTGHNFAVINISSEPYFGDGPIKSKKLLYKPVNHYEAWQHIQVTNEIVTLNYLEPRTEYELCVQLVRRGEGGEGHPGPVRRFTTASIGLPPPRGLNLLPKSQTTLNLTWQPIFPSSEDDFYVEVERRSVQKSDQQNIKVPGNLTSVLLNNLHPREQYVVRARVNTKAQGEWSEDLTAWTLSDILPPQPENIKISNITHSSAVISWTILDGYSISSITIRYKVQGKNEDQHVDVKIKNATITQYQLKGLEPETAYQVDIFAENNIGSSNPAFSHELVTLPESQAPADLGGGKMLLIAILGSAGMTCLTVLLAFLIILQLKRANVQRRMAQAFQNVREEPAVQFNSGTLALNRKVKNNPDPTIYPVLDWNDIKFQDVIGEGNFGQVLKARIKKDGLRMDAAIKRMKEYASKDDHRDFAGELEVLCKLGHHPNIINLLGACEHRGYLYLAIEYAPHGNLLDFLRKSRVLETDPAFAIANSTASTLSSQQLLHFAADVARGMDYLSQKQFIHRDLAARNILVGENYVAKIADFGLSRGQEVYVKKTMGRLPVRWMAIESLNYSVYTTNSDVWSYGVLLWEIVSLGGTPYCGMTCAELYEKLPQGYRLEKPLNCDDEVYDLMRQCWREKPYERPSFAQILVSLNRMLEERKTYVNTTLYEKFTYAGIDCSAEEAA

C[Si](Cn1cncn1)(c1ccc(F)cc1)c1ccc(F)cc1
outcome [1]: inactive

CCCCSP(=O)(SCCCC)SCCCC
outcome [2]: inactive

Cc1ccn2nc(S(=O)(=O)Nc3c(F)cccc3F)nc2n1
outcome [3]: inactive

CNC(=O)ON=C(C)SC
AC50 [4]: 3.86 µM (active)

CCCOCC(=Nc1ccc(Cl)cc1C(F)(F)F)n1ccnc1
outcome [5]: inactive

COP(=O)(OC)SCn1c(=O)oc2cc(Cl)cnc21
AC50 [4]: 2.11 µM (active)

Nc1c(Cl)cc([N+](=O)[O-])cc1Cl
outcome [6]: inactive

CN(C)[C@@H]1C(=O)C(C(N)=O)=C(O)[C@@]2(O)C(=O)C3=C(O)c4c(O)cccc4[C@@](C)(O)[C@H]3[C@H](O)[C@@H]12
AC50 [7]: 41.4 µM (active) | AC50 [8]: 29.7 µM (active) and 10.1 µM (active) | outcome [8]: inactive | AC50 [9]: 11.4 µM (active) | outcome [10]: inactive | AC50 [5]: 11.1 µM (active) | AC50 [11]: 17.8 µM (active) | AC50 [12]: 7.51 µM (active) and 13.4 µM (active) and 8.19 µM (active) | AC50 [13]: 3.49 µM (active) | outcome [13]: inactive | AC50 [14]: 6.44 µM (active) and 3.42 µM (active) and 969 nM (active) | AC50 [15]: 12.3 µM (active) and 18.2 µM (active) | outcome [15]: inactive | AC50 [16]: 1890 nM (active)

CC[C@H](C)[C@H]1O[C@]2(C=C[C@@H]1C)C[C@@H]1C[C@@H](C/C=C(\C)[C@@H](O[C@H]3C[C@H](OC)[C@@H](O[C@H]4C[C@H](OC)[C@@H](NC)[C@H](C)O4)[C@H](C)O3)[C@@H](C)/C=C/C=C3\CO[C@@H]4[C@H](O)C(C)=C[C@@H](C(=O)O1)[C@]34O)O2
AC50 [6]: 9.67 µM (active) | AC50 [17]: 25 µM (active) | outcome [18]: inactive | AC50 [1]: 1.25 µM (active) | AC50 [19]: 34 µM (active) | outcome [12]: inactive | outcome [15]: inactive | AC50 [16]: 39.6 nM (active)

N#CSCSC#N
outcome [6]: inactive | AC50 [18]: 11.3 µM (active) | outcome [1]: inactive | AC50 [3]: 25 µM (active)

CC(=NC#N)N(C)Cc1ccc(Cl)nc1
outcome [2]: inactive | outcome [4]: inactive

FC(F)C(F)(F)OCC(Cn1cncn1)c1ccc(Cl)cc1Cl (centres undefined)
AC50 [17]: 14.6 µM (active) | AC50 [1]: 25 µM (active) | AC50 [16]: 670 nM (active)

CNC(=O)Oc1cccc2c1OC(C)(C)O2
AC50 [4]: 0.797 µM (active)
